Screening data from PubChem.
A selection: hits, their analogues and other compounds. The true share with any hit is near 2.4%.
PABP1 MLLE inh = inhibitors of microRNA-mediated deadenylation, human PABP1 MLLE binding. hit rate 0.36% among 360,000. inhibition, % at 20 µM. P11940. AID 588489. GST-MLLE / FITC-PAM2 fluorescence polarization; in the data active = inhibition above about 35%, passing the limit was not always enough
Target sequence (P11940 whole entry, looked up): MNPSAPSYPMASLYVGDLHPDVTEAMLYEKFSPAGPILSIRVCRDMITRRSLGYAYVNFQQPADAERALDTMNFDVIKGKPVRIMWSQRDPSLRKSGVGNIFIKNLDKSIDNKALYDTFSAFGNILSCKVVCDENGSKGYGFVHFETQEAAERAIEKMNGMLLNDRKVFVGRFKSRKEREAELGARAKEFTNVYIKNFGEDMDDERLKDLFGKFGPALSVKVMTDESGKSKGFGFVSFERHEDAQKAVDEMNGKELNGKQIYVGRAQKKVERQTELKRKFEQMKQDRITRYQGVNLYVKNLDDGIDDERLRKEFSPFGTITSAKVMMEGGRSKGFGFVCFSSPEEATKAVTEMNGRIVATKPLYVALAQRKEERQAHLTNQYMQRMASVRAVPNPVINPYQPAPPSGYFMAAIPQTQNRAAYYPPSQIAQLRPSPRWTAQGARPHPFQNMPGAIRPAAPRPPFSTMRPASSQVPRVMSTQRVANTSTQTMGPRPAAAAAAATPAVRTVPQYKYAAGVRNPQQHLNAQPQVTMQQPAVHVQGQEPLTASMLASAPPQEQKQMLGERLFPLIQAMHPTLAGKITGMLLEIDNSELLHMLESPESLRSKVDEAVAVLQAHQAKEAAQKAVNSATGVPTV
PABP polyA inh = PABP-poly(A) binding inhibition; PABP-poly(A) RNA binding, fluorescence polarization; P11940; hit rate 1% among 290,000; calls only at 35 µM;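 note: calls also rest on retests at 20 µM and on dose response follow-up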
eIF4H FP inh = inhibitors of RNA binding by human eIF4H; eIF4H fluorescence polarization binding assay; inhibition, % at 35 µM; hit rate 0.94% among 290,000; Q15056;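 note: calls also rest on retests at 20 µM and on dose response follow-up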
Efa HMGR inh = blocks class II HMG-CoA reductase of Enterococcus faecalis. purified E. faecalis HMGR, NADPH absorbance 340 nm kinetic. hit rate 0.41% among 190,000. inhibition, % at 10 µM;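 active = inhibition above a set limit, the median over all tested compounds plus 3 SD, cut at about 9.5% in these data; inconclusive = no clear call, values can overlap the other calls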;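 note: enzyme runs in reverse so mevalonate oxidation gives rising NADPH absorbance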
PHOSPHO1 inh = PHOSPHO1 (human) inhibition. inhibition, % at 13.3 µM. recombinant PHOSPHO1, absorbance phosphatase assay. hit rate 1.1% among 290,000. Q8TCT1; in the data active = inhibition above about 60%
Numbers stand for hits; i = inactive; ? = inconclusive; nt = no result shown; + = active, no number; ! = repeats disagree. Unless noted, the rule behind the calls is not given here.

SMILES	PABP1 MLLE inh	PABP polyA inh	eIF4H FP inh	Efa HMGR inh	PHOSPHO1 inh
Cc1ccc(-c2cc(-c3ccccc3)c(C#N)c(N)n2)o1	i	+	?	i	i
Cc1ccsc1/C=C/c1ccc2cccc(O)c2n1	i	i	i	i	86
COc1ccccc1OCC(=O)Nn1c(=S)[nH]c2ncccc2c1=O	43.7	i	i	i	i
OCCC1CN(Cc2cc3c(cc2Cl)OCO3)CCN1Cc1ccccc1 (configuration not stated)	i	i	i	i	i
COC(=O)c1cccc(CN2C(=O)C(C)Sc3ccc(C(C)=O)cc32)c1 (configuration not stated)	i	nt	nt	nt	nt
COc1ccc(S(=O)(=O)N2CCN(C(=O)C3CC3)CC2)cc1Br	i	nt	nt	nt	nt
C=CCOc1ccc(Br)cc1CNC(C)(C)CO	i	i	i	i	i
CC(=O)/C(N=Nc1nc2c([nH]1)c(=O)n(C)c(=O)n2C)=C(\C)O	55	i	i	nt	i
COc1ccc(-n2cc(CNC3CCN(C)CC3)c(-c3cccc(F)c3)n2)cc1	i	i	i	i	i
CCOC(=O)c1cnc2ccc(Cl)cc2c1NCCN(C)C	42	i	?	i	i
Cc1ccccc1Nc1nnc(SCc2nc3ccccc3c(=O)[nH]2)s1	nt	i	i	14	i
CC(C)OC(=O)CC(=O)c1sc2nc3c(cc2c1N)CN(C)CC3	nt	?	?	i	82
Cc1ccc(S(=O)(=O)CC(=O)c2cc(C)c(O)c(C)c2)cc1	i	+	2.8	i	i
CC(=O)N1CCc2cc(N=NC3=C(O)CCCC3=O)ccc21	i	+	54	i	i
Cc1nn(CCOc2ccccc2)c(=O)n1-c1ccccc1	i	i	i	i	62
O=C(O)C1Nc2c(cccc2C(F)(F)F)C2C=CCC12 (configuration not stated)	nt	+	80.1	nt	i
CCOC(=O)c1c(C)oc2c1c(C(c1cccnc1)N1CCOCC1)c(O)c1ccccc12 (configuration not stated)	i	i	i	i	78.7
COc1ccccc1-n1c(CNC(=O)COc2ccccc2)n[nH]c1=S	i	i	i	i	82
CC1CCN(C(=O)c2ccc3c(c2)NC(=O)/C(=C/c2ccccc2)S3)CC1	i	nt	nt	nt	i
COC(=O)C1CN(Cc2ccccc2)C(=O)C1=O (configuration not stated)	i	nt	nt	nt	nt
CC(/C=C/c1ccco1)=N\NC(=O)c1cccnc1	i	i	i	i	i
CN(Cc1cccs1)C(=O)c1cccc(S(=O)(=O)N2CCCCCC2)c1	i	nt	nt	nt	nt
COc1ccc(N=Cc2nc(-c3ccco3)oc2O)cc1	i	i	i	11	i
N#CC1=C(N)C(C#N)(C#N)C(c2cccnc2)C2CCCC=C12 (configuration not stated)	nt	i	120	i	i
Oc1c(N=Nc2nn[nH]n2)ccc2ccccc12	47	nt	nt	nt	nt
SMILES	PABP1 MLLE inh	PABP polyA inh	eIF4H FP inh	Efa HMGR inh	PHOSPHO1 inh
COc1ccccc1-n1c(CNC(=O)c2cccc([N+](=O)[O-])c2C)n[nH]c1=S	i	i	i	i	i
COc1ccc(-c2ccc(NCCN3CCOCC3)nn2)cc1OC	i	i	i	nt	i
Cc1ccc(N2CCC(N3CCN(C4CCCCC4)C(CCO)C3)CC2)cc1 (configuration not stated)	i	i	i	i	i
CC=CCn1c(SCc2ccccc2)nc2c1c(=O)[nH]c(=O)n2C	43	nt	nt	nt	nt
O=C(Nc1ccccc1)c1nnsc1S(=O)c1ccc(Cl)cc1 (configuration not stated)	i	i	i	i	93
Cc1cccc(N=C2Sc3nc4c(C)c(C)ccc4cc3CN2CCN2CCOCC2)c1	i	i	i	i	81
Cc1coc2c1C(=O)C(=O)c1c-2ccc2c(C)cccc12	i	+	78	nt	i
COc1ccc(-n2c(C)cc(C(=O)CSc3nn4c(=O)c(C(C)(C)C)nnc4s3)c2C)cc1	i	i	i	i	94
CN(Cc1ccccc1)C(=O)COC(=O)c1ccc[nH]c1=O	i	nt	nt	nt	nt
Cc1cc(C)c2nc3s/c(=C/c4ccccc4)c(=O)n3c2c1	nt	i	i	i	93
CC1CN(C(=O)CSc2nnc(-c3ccc(Cl)cc3)n2C)CC(C)O1 (configuration not stated)	i	i	i	12.2	i
O=C(NCc1ccc(Cl)cc1Cl)C1CC(=O)N(Cc2ccccc2)C1 (configuration not stated)	i	i	i	i	i
COc1ccc(OC)c(N=c2oc3c(OC)cccc3cc2C(=O)NCc2ccco2)c1	i	i	118	nt	i
CCN(CC)Cc1cc(O)c(CN(CC)CC)cc1O	74.4	i	?	i	i
CC(C)N(Cc1nnc(-c2ccc(Cl)cc2)o1)C(=O)c1cc2ccccc2o1	i	nt	nt	nt	nt
C[C@H](CO)N1C[C@H](C)[C@@H](CN(C)Cc2ccc(C(=O)O)cc2)OCc2cnnn2CCCC1=O	i	nt	nt	nt	nt
CCOC(=O)CSC1=C(C#N)C(=O)NC(c2ccc(OC)c(OC)c2)S1 (configuration not stated)	47.6	i	i	i	98.0
O=c1c(C(c2ccc(O)cc2)c2c(O)nc3n(c2=O)CCCS3)c(O)nc2n1CCCS2	i	i	i	i	65
O=C(C1=C[C@H](C2CC2)C[C@H](OCc2ccc(CO)cc2)O1)N1CCOCC1	i	i	i	i	i
Cc1ccc(-c2cc(-c3ccc(F)cc3)nc(N)c2C#N)o1	i	i	i	i	i
COc1ccc(-n2c(-c3cnccn3)n[nH]c2=S)cc1	i	i	i	i	94
Cc1ccc(S(=O)(=O)CCCS(=O)(=O)c2ccc(C)cc2)cc1	i	i	i	11	i
COc1cc(S(=O)(=O)Nc2ccc(C)cc2)ccc1NC(=O)c1ccncc1	i	i	i	i	i
COc1cccc(NC(=S)N/N=C2/CCCCc3ccccc32)c1	45	i	i	i	i
C=CCN(c1ccccc1)S(=O)(=O)c1cccc(C(=O)Nc2ccc(N3CCOCC3)cc2)c1	i	nt	nt	nt	nt
SMILES	PABP1 MLLE inh	PABP polyA inh	eIF4H FP inh	Efa HMGR inh	PHOSPHO1 inh
COC(=O)C[C@@H]1C[C@@H]2c3cc(NC(=O)Cc4ccncc4)ccc3O[C@@H]2[C@@H](CO)O1	i	nt	nt	nt	nt
COC(=O)C(/C=N/OCc1ccc([N+](=O)[O-])cc1)NC(=O)c1ccccc1 (configuration not stated)	i	+	?	i	i
COc1cc(-c2nnc(SCC(=O)c3ccc(C)cc3)o2)cc(OC)c1OC	i	i	i	i	i
Cc1cccc(-n2cc(CN3CCN(Cc4nccn4C)CC3)c(-c3cccc(F)c3)n2)c1	i	i	i	i	61.1
S=c1[nH]c2ccc(Cl)cc2[nH]1	i	i	i	i	i
N#CCCn1cc(C(=O)N2CCCCC2)c(-c2cccc([N+](=O)[O-])c2)n1	i	i	i	i	i
CN(CC(=O)N1CCN(Cc2ccccc2)CC1)C(=O)Cc1cccc2ccccc12	i	nt	nt	nt	nt
CCCCCn1c(SCCN2CCOCC2)nc2c1c(=O)[nH]c(=O)n2C	i	i	i	i	69
COc1ccc(-c2noc3c2-c2nc(-c4cccc(C)c4)sc2CC3)cc1	i	i	i	nt	i
